The results in this text go back to PubChem BioAssay (NCATS).

Activity calls are given as the source filed them. Entries that show only a call come without a potency. Calls come from the whole dose curve; as a rule, active = well fitted cell-killing curve with a large enough effect; inconclusive = small, poorly fitted or top-dose-only effect; inactive = flat fitted curve, though single readings scatter.
Potency is the fitted concentration of half-maximal effect.

A short description of this assay: Cell Viability - LYMP1-002 - Assay at 24 hr (AID 993). The settings on record: LYMP1-002 lymphoblastoid cells viability; series mostly up to 92.2 µM. The text has this:
NIH Chemical Genomics Center [NCGC]
NIH Molecular Libraries Screening Centers Network [MLSCN]
National Institutes of Environmental Health Sciences [NIEHS]
National Toxicology Program [NTP]
We have developed a 1536-well cell-based assay for quantitative high throughput screening (qHTS) against a number of cell lines to determine in vitro cytotoxicity of small molecules. This particular assay uses a human lymphoblastoid cell line (LYMP1-002) purchased from Coriell Institute for Medical Research.
NCGC Assay Protocol Summary:
The CellTiter-Glo luminescent cell viability assay (Promega) is a homogeneous method to measure the number of viable cells in culture. The end point readout of this assay is based on quantitation of intracellular ATP, an indicator of metabolic activity, using the luciferase reaction. Luciferase catalyzes the oxidation of beetle Luciferin to oxyluciferin and light in the presence of ATP. The luminescent signal is proportional to amount of ATP present.
Using the CellTiter-Glo luminescent cell viability assay, the amount of cellular ATP was measured in the lymphoblastoid cell line with complete culture medium following compound treatment for 24 hours. The assay was performed in opaque white Kalypsys 1536-well plates. In the screen, tetraoctylammonium bromide was used as positive control. Library compounds were measured for their ability to cause acute toxicity in the cell line, as reflected by a decrease in intracellular ATP levels, in a concentration-dependent manner. […] AC50 values were determined from concentration-response data modeled with the standard Hill equation.
qHTS protocol for CellTiter Glo lymphoblastoid cellular assay
[Step] [Parameter] [Value] [Description]
1. Reagent; 5 uL; 2500 lymphoblastoid cells/well
2. Time; 5 hr; 37 C incubation
4. Controls; 23 nL; Tetraoctylammonium bromide 6.4pM to 92 uM
5. Time; 24 hr; 37 C incubation
6. Reagent; 5 uL; CellTiter Glo reagent
7. Time; 30 min; Room Temperature
8. Detection; Luminescence; Viewlux plate reader
Keywords: cell viability, cytotoxicity, lymphoblastoid cell line, luminescence, NTPHTS, NTPHTS_NCGC, NIEHS, DSSTox, MLSMR, MLSCN, NIH Roadmap, qHTS, NCGC
On to `CCCC(C)CO` (stereo not given), for which the Potency entry was “inactive”.

On to `O=Cc1c(Cl)cccc1Cl`, for which the Potency entry was “inactive”.

Take `C=CCn1c(=O)n(CC=C)c(=O)n(CC=C)c1=O`: the Potency entry is “inactive”.

Turning to `O=[N+]([O-])c1cccc(C(F)(F)F)c1`, the Potency result was “inactive”.

With `CC1(N)CCC(C(C)(C)N)CC1` (stereo not given), the Potency entry is “inactive”.

On to `O=C(O)c1ccc(CO)o1`, for which the Potency entry is “inactive”.

On to `Cc1ccc(C(=O)O)cc1`, for which the Potency result was “inactive”.

As to `Fc1ccccc1`, the Potency entry was “inactive”.

Consider `O=Cc1ccc(CO)o1`, for which the Potency entry was “inactive”.

For the compound `NC=O`, the Potency result was “inactive”.

For the compound `CCOC(=O)OCC`, the Potency result was “inactive”.

Turning to `ClC/C=C/CCl`, the Potency result is “inactive”.

As for `CCOc1ccccc1N`, the Potency result was “inactive”.

For the compound `CCCCCO`, the Potency entry was “inactive”.

As to `NC(=S)NNC(N)=S`, the Potency result was “inactive”.

For `Cc1cccc(C(=O)O)c1`, the Potency entry was “inactive”.

In the case of `CC/C(C)=N/O`, the Potency result was “inactive”.

In the case of `COc1cccc(N)c1`, the Potency result was “inactive”.

Consider `CCCCC/C=C/C=C/C=O`, for which the Potency result is “inactive”.

As to `Cc1ccco1`, the Potency result is “inactive”.

In the case of `Cc1ccc(Br)cc1`, the Potency entry is “inactive”.

Regarding `C(=C/c1ccccc1)/c1ccccc1`, the Potency entry was “inactive”.

As for `ON=C1CCCCC1`, the Potency result is “inactive”.

Turning to `O=C1CCCCC1`, the Potency entry is “inactive”.

As for `Cc1ccccc1Br`, the Potency entry was “inactive”.

Regarding `O=C(O)c1ccc(C(=O)O)cc1`, the Potency result is “inactive”.

On to `O=C(O)CCSSCCC(=O)O`, for which the Potency result was “inactive”.

Consider `NC(=O)CCCCC(N)=O`, for which the Potency entry was “inactive”.

For `CCCCCCC=O`, the Potency result is “inactive”.

Take `CCCCOCCOCCOCCCC`: the Potency entry is “inactive”.

For the compound `c1ccc(Nc2ccccc2)cc1`, the Potency result is “inactive”.

For `Cc1ccc(Cl)cc1`, the Potency result is “inactive”.

`O=[N+]([O-])c1ccc2nc[nH]c2c1`: the Potency entry was “inactive”.

On to `O=C1NC(=O)c2cc([N+](=O)[O-])ccc21`, for which the Potency result is “inactive”.

As for `FC(F)(F)c1cccc(Cl)c1`, the Potency entry is “inactive”.

For `Cc1nc2ccc(Cl)cc2[nH]1`, the Potency entry was “inactive”.

For the compound `CC/C=C/C#N`, the Potency result is “inactive”.

`O=C(O)c1cccc(Cl)c1Cl`: the Potency entry was “inactive”.

For `CC1=C(/C=C/C(C)=C/C=C/C(C)=C\C=O)C(C)(C)CCC1`, the Potency was 63.1 µM (active).

As to `CC(=O)Nc1cccc(N)c1`, the Potency result is “inactive”.
